{
  "source": "PubChem BioAssay AID2713",
  "about": "(National Center for Advancing Translational Sciences (NCATS), 2010)",
  "assay": "qHTS Multiplex Assay to Identify Dual Action Probes in a Cell Model of Huntington: Cytotoxicity in HTT Striatal Cells",
  "details": "STHdhQ111/111 striatal cells, serum-free, ATP luminescence, 24 h",
  "source_text": "NIH Chemical Genomics Center [NCGC] NIH Molecular Libraries Probe Production centers Network [MLPCN] MLPCN Grant: MH084839-01A1 Assay Submitter (PI): Wei Zheng NCGC Assay Overview: Huntington's disease is a neurodegenerative disorder caused by a trinucleotide repeat expansion in Exon 1 of the Huntingtin gene. The CAG trinucleotide encodes glutamine and polyglutamine expansions cause cell death in selective areas of the brain. Huntington polyglutamine repeats have the tendency to form aggregates which are observable in later stages of the disease. The exact nature of the aggregates, whether toxic, protective, or insignificant, is unclear. A stable PC12 cell line containing a gene fusion of Exon 1 of the Huntingtin gene linked to GFP under the control of the inducible ecdysone promoter were used as the cell-based model of Huntington Disease for high throughput screening. Exon 1 of the Huntingtin gene contained an expansion of 103 polyglutamines (Q103) which, when expressed, caused cell death and distinct, bright GFP aggregates. The amount of cell death and the size and intensity of GFP aggregates increased over time and induction level. The cell death were quantified with a measurement of ATP content in the cells. A maximal 40-50% of cell death was observed when the Huntington gene was induced in this cell line. We optimized this assay in a homogeneous 1536 well format. A quantitative high throughput screen (qHTS) was conducted on the PC12 cells which were induced to express the toxic fusion construct. Small molecules which prevented cell death were identified by using a luminescent ATP quantification method (Perkin Elmer's ATPlite). This assay examines influence on cytotoxicity induced by serum deprivation in normal and Huntington striatal cells.\nFreshlay passaged STHdhQ7/7 cells and mutant STHdhQ111/111 Huntington striatal cells were plated at a density of 20,000 cells/well in complete media and allowed to recover overnight at 33C. The next day, media was replaced with serum containing media or serum free media containing the compound. After 24 hours of incubation at 33 C, cells were assayed for ATP content using the Cell Titer-GLO ATP assay from Promega (cat # G7571). ATP/Toxicity Assay in Serum Free Media (SFM) (96 well plate format) 1. Plate 20,000 cells/well and incubate the cells in complete (w/serum) media overnight 2. Remove media, wash twice with PBS and add the SFM w/ or w/o the compound 3. Incubate at 33C; cells can be incubated at 39C for a more dramatic effect 4. ATP measurements after […] treatment, per kit protocol",
  "note": "Several values for one entry are separate records, joined by “and”; a condition that tells them apart may be missing. Equal values may be shown once. Inconclusive results are not listed. Activity calls are given as the source filed them.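 Rule for the calls: active = compounds raising survival of Huntington mutant striatal cells while barely changing normal control cells; inconclusive = compounds that make cell death worse; inactive = the rest.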",
  "data": [
    {"molecule": "Cn1nnnc1Sc1ncnc2scc(-c3ccccc3)c12", "values": [
      {"measurement": "viability change", "setting": "measured here: Q7/7 cells, at 30 µM", "value": "33% and 26%"},
      {"measurement": "viability change", "setting": "measured here: Q7/7 cells, at 60 µM", "value": "21% and 15%"},
      {"measurement": "viability change", "setting": "measured here: Q111/111 cells, at 60 µM", "value": "191% and 196%"},
      {"measurement": "viability change", "setting": "at 30 µM", "value": "231% (active) and 240% (active)"},
      {"measurement": "viability change", "setting": "measured here: Q7/7 cells, FBS, at 30 µM", "value": "9% and 8%"},
      {"measurement": "viability change", "setting": "measured here: Q7/7 cells, FBS, at 60 µM", "value": "7% and 5%"},
      {"measurement": "viability change", "setting": "measured here: Q111/111 cells, FBS, at 30 µM", "value": "18% and 16%"},
      {"measurement": "viability change", "setting": "measured here: Q111/111 cells, FBS, at 60 µM", "value": "9% and 8%"}
    ]}
  ]
}
